Measurements as given in PubChem BioAssay AID1159580 (chemical genetic matrix, 2015).
Where “and” joins values, the source holds several entries; their conditions need not be identical. Equal values may be shown once. Hit rate of the full screen: of about 5,500 compounds, about 2,000 (36%) were called active. About 18% were inconclusive and are not listed. Rule as the data show it: active = normalized growth mostly below about 0.91 (no sharp cut-off); inconclusive = no clear call, values can overlap the other calls; inactive = mostly above about 0.92. This is one part of the list.

Assay: chemical genetic growth profiling, strain panel (AID 1159580);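 also: tested at 20 µM; growth read once vehicle control cultures reached saturation at 30 °C; 1 = growth at the plate median or of vehicle wells; lower values mean less growth of the strain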
Conditions: growth OD

Measured: normalized growth

CO[C@@H]1C[C@H](O[C@H]2CC[C@]3(C)C4CC[C@]5(C)[C@@H](C6=CC(=O)OC6)CC[C@]5(O)[C@@H]4CC[C@]3(O)C2)O[C@H](C)[C@@H]1O (some centres not stated)
inactive: S. cerevisiae deletion strains, locus YBR021W, strain FUR4, stronger effect = lower value 0.961 | S. cerevisiae deletion strains, locus YBR229C, strain ROT2, stronger effect = lower value 1 | S. cerevisiae deletion strains, locus YCL029C, strain bik1, stronger effect = lower value 1.02 | S. cerevisiae deletion strains, locus YDL035C, strain GPR1, stronger effect = lower value 0.905 | S. cerevisiae deletion strains, locus YDL074C, strain BRE1, stronger effect = lower value 0.987 | S. cerevisiae deletion strains, locus YDL101C, strain DUN1, stronger effect = lower value 1.02 | S. cerevisiae deletion strains, locus YDL134C, strain PPH21, stronger effect = lower value 1 | S. cerevisiae deletion strains, locus YDL185W, strain tfp1, stronger effect = lower value 1.05 | S. cerevisiae deletion strains, locus YDR101C, strain arx1, stronger effect = lower value 1.01 | S. cerevisiae deletion strains, locus YDR162C, strain NBP2, stronger effect = lower value 0.881 | S. cerevisiae deletion strains, locus YDR318W, strain mcm21, stronger effect = lower value 0.987 | S. cerevisiae deletion strains, locus YDR388W, stronger effect = lower value 1 | S. cerevisiae deletion strains, locus YEL061C, strain CIN8, stronger effect = lower value 1.01 | S. cerevisiae deletion strains, locus YER110C, stronger effect = lower value 1.02 | S. cerevisiae deletion strains, locus YER155C, strain BEM2, stronger effect = lower value 1.01 | S. cerevisiae deletion strains, locus YER167W, strain BCK2, stronger effect = lower value 0.95 | S. cerevisiae deletion strains, locus YGL078C, strain dbp3, stronger effect = lower value 0.96 | S. cerevisiae deletion strains, locus YGL086W, strain mad1, stronger effect = lower value 0.935 | S. cerevisiae deletion strains, locus YGL248W, strain PDE1, stronger effect = lower value 1.02 | S. cerevisiae deletion strains, locus YGR078C, strain PAC10, stronger effect = lower value 0.926 | S. cerevisiae deletion strains, locus YGR252W, strain gcn5, stronger effect = lower value 0.844 | S. cerevisiae deletion strains, locus YHR030C, strain SLT2, stronger effect = lower value 1.02 and 1.05 | S. cerevisiae deletion strains, locus YHR079C, strain IRE1 (second series), stronger effect = lower value 1.02 | S. cerevisiae deletion strains, locus YHR079C, strain IRE1, stronger effect = lower value 1.07 | S. cerevisiae deletion strains, locus YHR094C, strain hxt1, stronger effect = lower value 1.02 | S. cerevisiae deletion strains, locus YHR129C, strain ARP1, stronger effect = lower value 1.01 | S. cerevisiae deletion strains, locus YIL066C, strain RNR3, stronger effect = lower value 0.956 | S. cerevisiae deletion strains, locus YIL073C, strain SPO22, stronger effect = lower value 1.04 | S. cerevisiae deletion strains, locus YIR030C, strain dcg1, stronger effect = lower value 1.01 | S. cerevisiae deletion strains, locus YJL095W, strain BCK1, stronger effect = lower value 1.03 and 1.05 | S. cerevisiae deletion strains, locus YJL134W, strain LCB3, stronger effect = lower value 1.01 | S. cerevisiae deletion strains, locus YJL168C, strain set2, stronger effect = lower value 1.02 | S. cerevisiae deletion strains, locus YJL187C, strain SWE1 (second series), stronger effect = lower value 1.04 | S. cerevisiae deletion strains, locus YJR043C, strain POL32, stronger effect = lower value 0.949 | S. cerevisiae deletion strains, locus YJR066W, strain TOR1, stronger effect = lower value 0.987 | S. cerevisiae deletion strains, locus YJR075W, strain HOC1, stronger effect = lower value 0.901 | S. cerevisiae deletion strains, locus YKL009W, strain mrt4, stronger effect = lower value 0.917 | S. cerevisiae deletion strains, locus YKL068W, stronger effect = lower value 0.996 | S. cerevisiae deletion strains, locus YLR039C, strain RIC1, stronger effect = lower value 0.887 | S. cerevisiae deletion strains, locus YLR058C, strain SHM2, stronger effect = lower value 1.01 | S. cerevisiae deletion strains, locus YLR102C, strain apc9, stronger effect = lower value 1.03 | S. cerevisiae deletion strains, locus YLR113W, strain HOG1, stronger effect = lower value 0.964 | S. cerevisiae deletion strains, locus YLR262C, strain YPT6, stronger effect = lower value 0.879 | S. cerevisiae deletion strains, locus YLR268W, strain sec22, stronger effect = lower value 0.95 | S. cerevisiae deletion strains, locus YLR330W, strain CHS5, stronger effect = lower value 1.01 | S. cerevisiae deletion strains, locus YLR342W, strain FKS1 (second series), stronger effect = lower value 0.953 | S. cerevisiae deletion strains, locus YLR371W, strain rom2, stronger effect = lower value 1.05 | S. cerevisiae deletion strains, locus YML016C, strain PPZ1, stronger effect = lower value 1 | S. cerevisiae deletion strains, locus YML032C, strain rad52, stronger effect = lower value 0.988 | S. cerevisiae deletion strains, locus YML124C, strain tub3, stronger effect = lower value 1.02 | S. cerevisiae deletion strains, locus YMR078C, strain ctf18, stronger effect = lower value 1.02 | S. cerevisiae deletion strains, locus YMR263W, strain SAP30, stronger effect = lower value 1.02 | S. cerevisiae deletion strains, locus YMR307W, strain GAS1, stronger effect = lower value 0.815 | S. cerevisiae deletion strains, locus YNL067W, strain RPL9B, stronger effect = lower value 0.99 | S. cerevisiae deletion strains, locus YNL128W, strain TEP1, stronger effect = lower value 0.925 | S. cerevisiae deletion strains, locus YNL153C, strain GIM3, stronger effect = lower value 1.03 | S. cerevisiae deletion strains, locus YNL183C, strain NPR1, stronger effect = lower value 0.988 | S. cerevisiae deletion strains, locus YNL233W, strain BNI4, stronger effect = lower value 0.941 | S. cerevisiae deletion strains, locus YNL250W, strain rad50, stronger effect = lower value 0.964 | S. cerevisiae deletion strains, locus YNL271C, strain bni1, stronger effect = lower value 0.999 | S. cerevisiae deletion strains, locus YNL298W, strain CLA4, stronger effect = lower value 0.944 | S. cerevisiae deletion strains, locus YNL307C, strain MCK1, stronger effect = lower value 1.02 | S. cerevisiae deletion strains, locus YNL322C, strain KRE1, stronger effect = lower value 0.999 | S. cerevisiae deletion strains, locus YNR052C, strain pop2, stronger effect = lower value 1.02 | S. cerevisiae deletion strains, locus YOL012C, strain htz1 2.27 | S. cerevisiae deletion strains, locus YOL147C, strain pex11, stronger effect = lower value 1.02 | S. cerevisiae deletion strains, locus YOR061W, strain CKA2, stronger effect = lower value 1.01 | S. cerevisiae deletion strains, locus YOR069W, strain VPS5, stronger effect = lower value 1.01 | S. cerevisiae deletion strains, locus YOR136W, strain idh2, stronger effect = lower value 0.983 | S. cerevisiae deletion strains, locus YOR144C, strain elg1, stronger effect = lower value 1.01 | S. cerevisiae deletion strains, locus YOR231W, strain MKK1, stronger effect = lower value 1.05 | S. cerevisiae deletion strains, locus YOR316C, strain cot1, stronger effect = lower value 1.02 | S. cerevisiae deletion strains, locus YPL055C, strain LGE1, stronger effect = lower value 0.877 | S. cerevisiae deletion strains, locus YPL256C, strain CLN2, stronger effect = lower value 1.11 | S. cerevisiae deletion strains, locus YPR119W, strain clb2, stronger effect = lower value 1.02 | S. cerevisiae deletion strains, locus YPR141C, strain kar3, stronger effect = lower value 1.02 | S. cerevisiae deletion strains, locus YPR163C, strain tif3, stronger effect = lower value 0.993 | S. cerevisiae deletion strains, locus YPR167C, strain met16, stronger effect = lower value 0.934 | S. cerevisiae deletion strains, strain wtn01, stronger effect = lower value 0.921
active: S. cerevisiae deletion strains, locus YAL013W, strain DEP1, stronger effect = lower value 0.869 | S. cerevisiae deletion strains, locus YDL192W, strain arf1, stronger effect = lower value 0.888 | S. cerevisiae deletion strains, locus YDR502C, strain sam2, stronger effect = lower value 0.893 | S. cerevisiae deletion strains, locus YGR135W, strain pre9, stronger effect = lower value 0.865 | S. cerevisiae deletion strains, locus YHR200W, strain rpn10, stronger effect = lower value 0.92 | S. cerevisiae deletion strains, locus YIL125W, strain kgd1, stronger effect = lower value 0.926 | S. cerevisiae deletion strains, locus YKL085W, strain MDH1 (second series), stronger effect = lower value 0.897 | S. cerevisiae deletion strains, locus YKL085W, strain MDH1, stronger effect = lower value 0.897 | S. cerevisiae deletion strains, locus YKR001C, strain vps1, stronger effect = lower value 0.76 | S. cerevisiae deletion strains, locus YLR418C, strain cdc73, stronger effect = lower value 0.651 | S. cerevisiae deletion strains, locus YMR223W, strain ubp8, stronger effect = lower value 0.889 | S. cerevisiae deletion strains, locus YOR184W, strain ser1, stronger effect = lower value 0.606 | S. cerevisiae strains, strain wild type, stronger effect = lower value 0.899
